Source: PubChem BioAssay AID652054 (National Center for Advancing Translational Sciences (NCATS), 2013)
Hit rate of the full screen: of about 360,000 compounds, about 9,100 (2.5%) were called active. Another 4% or so got no clear call; they are omitted. The list comes from a sample in which actives are over-represented; it also holds similar structures and randomly drawn compounds. Unmarked numbers belong to inactive results. Cut-off read from the data, not from the text of the source: active = max response below about -50%; inconclusive = no clear call, values can overlap the other calls; inactive = above that.

molecular target: D(3) dopamine receptor (Homo sapiens) (UniProt P35462); assay: qHTS of D3 Dopamine Receptor Antagonist: qHTS; details: D3R cells, DiscoveRx beta-arrestin luminescence, antagonist mode; hits give low values
How it was run: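 Cells expressing the human receptor were seeded at 1500 cells/well, incubated overnight at 37 degrees C in 5% CO2, then exposed to library compounds with dopamine controls for 90 minutes at 37 degrees C before luminescent detection.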
% is set by controls: 0 for no effect and ±100 for the full control effect.

Sequence of D(3) dopamine receptor (Homo sapiens) (P35462 whole entry, looked up): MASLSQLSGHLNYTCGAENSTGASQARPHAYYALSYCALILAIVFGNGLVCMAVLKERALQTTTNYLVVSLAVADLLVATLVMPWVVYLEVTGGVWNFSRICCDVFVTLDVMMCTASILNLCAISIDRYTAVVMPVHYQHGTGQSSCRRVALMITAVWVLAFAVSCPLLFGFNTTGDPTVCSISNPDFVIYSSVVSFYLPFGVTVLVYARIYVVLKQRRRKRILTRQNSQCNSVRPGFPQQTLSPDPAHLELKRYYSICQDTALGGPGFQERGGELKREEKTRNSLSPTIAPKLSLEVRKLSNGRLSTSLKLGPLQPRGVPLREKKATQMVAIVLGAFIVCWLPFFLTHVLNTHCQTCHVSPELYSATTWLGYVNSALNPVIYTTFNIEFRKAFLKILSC

| Structure (SMILES) | max response, negative = inhibition |
| --- | --- |
| CCOc1ccc(S(=O)(=O)NCCC(=O)NCC2CCCO2)cc1 (stereo not given) | 20.2% |
| O=C(OCc1cn([C@@H]2C[C@H](c3ccc(Cl)cc3)N(Cc3cccs3)C[C@H]2O)nn1)c1ccccc1 | -15% |
| CCN(CC)c1ccc(/C=N/NC(=O)c2cnccn2)c(O)c1 | -57.7% (active) |
| CC(=O)N1CCN(CC(c2ccccc2)c2ccccc2)CC1 | 18.7% |
| Cc1cc2[nH]ncc2cc1NC(=S)NC(=O)c1ccccc1 | -53.9% (active) |
| O=c1[nH][nH]c2c1[C@H](c1ccc(Cl)cc1)O[C@H](CCc1ccccc1)C2 | -23.3% |
| CC1(C)Cc2ccccc2-c2[nH]c(=S)[nH]c(=O)c21 | -54.5% (active) |
| COc1ccc(CS(=O)/C(Cl)=C(/Cl)C(=O)Nc2ccc(OC)nc2)cc1 (stereo not given) | -91.9% (active) |
| COC(=O)c1ccc(Oc2nc(Nc3ccc(F)cc3)nc(N3CCCC3)n2)cc1 | -22.6% |
| CCOc1ccc(-n2c(O)c(/C=N/Nc3nc(C)cc(C)n3)c3ccccc3c2=O)cc1 | -56.4% (active) |
| Cn1c(-c2ccc(F)cc2)cnc1SCC(=O)NCc1ccco1 | -51.9% (active) |
| COc1ccc(NC(=O)C(=O)NCC(c2ccco2)N2CCc3ccccc3C2)cc1 (stereo not given) | 6.38% |
| CCc1ccccc1N1C(=O)C2C3CC(=O)C(c4ccccc43)C2C1=O (stereo not given) | -6.94% |
| COCCNC(=O)C1(C)CCCN(Cc2cccc(F)c2)C1 (stereo not given) | -6.58% |
| CC1=C(C(=O)N2CCOCC2)CC(CC(=O)NCCCN(C)C)C(=O)N1Cc1ccc(C(C)(C)C)cc1 (stereo not given) | 35.5% |
| Cc1ccc(F)c(S(=O)(=O)NC(=O)C2(C)CCN2C(=O)CCc2cccs2)c1 (stereo not given) | -4.74% |
| O=S(=O)(c1ccc(Br)cc1)c1nc(-c2ccccc2)oc1N1CCOCC1 | -1.47% |
| Fc1ccc(Cn2nnnc2C(c2cccs2)N2CCCCCC2)cc1 (stereo not given) | 10.3% |
| CCOc1ccc(CCNC(=O)COC(=O)c2ccc(C)c(S(=O)(=O)N3CCOCC3)c2)cc1OCC | -5.11% |
| CCc1nc2ccccc2c(C(=O)NCc2ccc(OC)cc2)c1C | -8.59% |
| NC(Cc1ccc(F)cc1)c1csc(Nc2nncc3ccccc23)n1 (stereo not given) | 7.2% |
| CC(C)c1ccc(OCC(O)CN2CCN(c3ccccn3)CC2)cc1 (stereo not given) | -29.5% |
| CCN(CC)CCOCCOc1ccc(Cl)c2ccccc12 | -29.6% |
| CC(=O)Nc1cccc(OCC(=O)/C=C2\N(C)c3ccccc3C2(C)C)c1 | 12.1% |
| C[C@H]1CN([C@@H](C)CO)C(=O)c2cc(-c3cccc(F)c3)cnc2O[C@@H]1CN(C)S(C)(=O)=O | 17.3% |
